# Screening data deposited in PubChem BioAssay by National Center for Advancing Translational Sciences (NCATS).
# Shown is part of a subset that was picked to be rich in hits.
# Shiga inhibitor: A qHTS for Small Molecule Inhibitors of Shiga Toxin. Vero cells, Shiga toxin protein synthesis inhibition reporter. inhibition, % at 38.7 µM. hit rate 9.2% among 290,000; in the data active means inhibition mostly above about 28%, no sharp cut-off; inactive means mostly below about 43%; further: 0% is about no effect
# CHX counter-1: Cycloheximide Counterscreen for Small Molecule Inhibitors of Shiga Toxin. AID 2314, 2010. hit rate 12% among 300,000. max response, %. cell reporter, cycloheximide protein synthesis inhibition counterscreen; in the data active means max response mostly above about 13%, no sharp cut-off; inactive means mostly below about 14%; further: read at 38.3 µM for the half of the compounds with a filed dose; 0% is about no effect
# AMA1-RON2 inh: qHTS for Inhibitors of AMA1-RON; Towards Development of Antimalarial Drug Lead: Primary Screen; AlphaScreen AMA1-biotinylated RON2 peptide binding; Potency, µM (doses to about 58.2 µM), for inactives: top-dose activity change, negative = inhibition, usual class: inhibitors; hit rate 0.2% among 360,000; AID 720542, 2013; active means well fitted inhibition curve with a large enough effect; inconclusive means small, poorly fitted or top-dose-only effect; inactive means no such curve, though single readings can be large or run the other way;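 further: potency means the concentration at half of the fitted maximal effect; 0% = vehicle wells and -100% = peptide control; nearly all actives have a fitted effect of over 45% in size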
#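 AMA1 (3D7) with his tag at 25 nM final met compounds first, then biotinylated RON2 peptide at 25 nM; detection used donor plus acceptor beads, 10 µg/mL apiece, read by AlphaScreen after 30 min at room temperature.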
# Marburg entry inh: qHTS for inhibitors of binding or entry into cells for Marburg Virus | hit rate 1.8% among 300,000 | Marburg virus pseudotyped entry inhibition, cell reporter | Potency, µM (series often up to 37.8 µM), for the others: top-dose activity change, negative = inhibition, hits mostly inhibitors; calls by dose curve; tested in HEK293 cells; further: potency means the concentration at half of the fitted maximal effect; on the % scale 0 is the no-effect control and ±100 the full control effect
# Lassa entry inh: qHTS for Inhibitors of binding or entry into cells for Lassa Virus. hit rate 1.2% among 300,000. Potency, µM (titrated, usually from 37.9 µM), inactives show top-dose activity change, negative = inhibition, hits mostly inhibitors. Lassa virus pseudotype entry inhibition, cell reporter. AID 540256, 2011; calls by dose curve; tested in HEK293 cells; further: potency means the concentration at half of the fitted maximal effect; on the % scale 0 is the no-effect control and ±100 the full control effect; nearly all actives have a fitted effect of over 50% in size
# CHX counter-2: Cycloheximide Counterscreen for Small Molecule Inhibitors of Shiga Toxin (Confirmatory). Potency, µM (series often up to 38.3 µM), inactives show at the top dose activity (activation), most hits filed as activators. Cycloheximide counterscreen, protein synthesis reporter, Shiga toxin assay. hit rate 3% among 510. shares compounds with Shiga inhibitor. AID 2318, 2010; calls by dose curve; further: potency means the concentration at half of the fitted maximal effect; 0% is about no effect
# * = called active by the depositor; ? = inconclusive; . = no result shown; [ ] = another dose, or the depositor's remark.
SMILES,Shiga inhibitor,CHX counter-1,AMA1-RON2 inh,Marburg entry inh,Lassa entry inh,CHX counter-2
CCC1(C)CC(c2nc(-c3ccc(OC)cc3)cs2)CCS1 (centres undefined),-6,1,-12%,-11%,-18%,.
O=C(c1ccc([N+](=O)[O-])cc1)N1CCc2ccccc2C1,26*,1,-7%,3%[46.1 µM],7%,1%
O=C(OCc1nc2ccccc2s1)c1cccc(N2C(=O)CCC2=O)c1,58*,7,2%,4%[46.1 µM],8%,2%
COc1ccc(N2CCN(c3oc(COc4ccccc4Cl)nc3C#N)CC2)cc1,35*,16,?,?,-29%,?
CSc1ccc(/C=C/C(=O)N2CCN(c3ccccn3)CC2)cc1,32*,12,-6%,.,.,-2%
Cc1ccc(Nc2ncnc3sc4c(c23)CCC(C)C4)cc1C (centres undefined),.,.,.,0%[46.1 µM],17%[46.1 µM],.
O=C(Cn1cnc2c(cnn2-c2ccc(F)cc2)c1=O)OCc1ccccc1,-9,3,-11%,4%,-22%,.
COc1ccc(NC(=O)CN2CCN(c3nc(-c4ccc(F)cc4)cs3)CC2)c(OC)c1,36*,-3,-3%,-24%[46.1 µM],9%,-2%
Cc1cc(Cl)ccc1OCC(=O)N/N=C1\CCCc2ccccc21,8,0,13%,-11%,-11%,.
C=C1CCC(O)C/C1=C/C=C1\CCC[C@]2(C)[C@@H]([C@H](C)CCCC(C)C)CC[C@@H]12 (some centres undefined),65*,9,.,.,.,0%
Cc1ccc(OCC(=O)Nc2nnn(C)n2)c(C)c1,83*,5,-5%,5%,18%,?
Cc1ccc(C2=NN(C(=O)CSc3nnnn3C)C(c3ccco3)C2)cc1 (centres undefined),.,.,2%,.,.,.
Cc1c(C(=O)NCC2CCCO2)oc2c(Cl)cccc12 (centres undefined),.,.,-2%,16%,6%[46.1 µM],.
O=C(NCc1ccncc1)C(=O)NCC1OCCN1S(=O)(=O)c1ccc(F)cc1 (centres undefined),31*,-2,14%,10%[46.1 µM],2%[46.1 µM],-2%
COc1ccc(C(=O)Nc2cccc(C(=O)N3CCN(C)CC3)c2)cc1,37*,15,2%,-16%,12%,1%
O=C(CN1C(=O)C2CCCCN2c2ccc(C(=O)N3CCCC3)cc21)NCc1ccccc1 (centres undefined),.,.,.,.,-24%[46.1 µM],.
O=C(Nc1ccc(Cl)cc1)c1ccncc1,52*,20,-12%,0%,1%,?
CC(C)(C)C(=O)Cn1ncc(N2CCOCC2)c(Br)c1=O,26*,4,-8%,23%[46.1 µM],-16%[46.1 µM],5%
CC(CNC(=O)Cn1cnc2c(NCc3ccccc3)ncnc21)c1ccccc1 (centres undefined),.,.,-4%,.,.,.
O=C(Cn1cnc2cc([N+](=O)[O-])ccc2c1=O)NCc1ccc(Cl)cc1,47*,6,20%,-19%[46.1 µM],6%,-1%
COc1cc(C(=O)NCC(=O)N/N=C(/C)c2cccs2)cc(OC)c1OC,-15,1,7%,?,-3%,.
CC(=O)Nc1cccc(NC(=O)CSc2nc3ccccc3o2)c1,25*,7,-1%,14%,5%,-2%
COc1nc(C)nc(Cl)c1NC1=NCCN1,.,.,0%,13%,-8%,.
COc1ccc(-c2noc(CCCOc3ccc(Cl)cc3Cl)n2)cc1,-10,-1,-16%,-5%,?,.
COc1cc(C(C)=O)ccc1OCCCOc1cccc2cccnc12,48*,2,13%,-9%[46.1 µM],5%[46.1 µM],?
CC(=O)c1cc(-c2ccccc2)n(CCC(=O)Nc2nc3c(C)cccc3s2)c1C,.,.,.,.,14%[46.1 µM],.
Cc1cc(N2CCCC2)nc2ccc(NC(=S)NCCCN3CCC(C)CC3)cc12,-4,-6,14%,?,?,.
Cc1cc(C)n(-c2nc3c(c(=O)[nH]c(=O)n3C)n2Cc2cccc(Br)c2)n1,84*,4,8%,5%,8%,-3%
CCCN1C(=O)S/C(=C\c2ccc(N3CCOCC3)o2)C1=O,98*,41*,-8%,-27%[46.1 µM],4%,.
O=C(COC(=O)c1ccc(F)cc1F)Nc1cccc(S(=O)(=O)N2CCOCC2)c1,.,.,-1%,5%,9%,.
